The panel holds about 83,000 compounds, 20% with a hit somewhere; the sample as a whole holds those more often.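 Percent growth is the endpoint: 0 to 100 indicates growth inhibition (40 means 60% inhibition), 0 means no net growth, and negative values indicate cell death.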 Unmarked numbers belong to inactive results. Activity calls are given as the source filed them.

For this test, the system named is ACHN renal. Nature of the test: NCI-60 one-dose screen, 48 h (100 = growth as untreated, 0 = no growth, -100 = all killed). The note with it: 10 µM unless noted. As to the method:
Growth inhibition of the ACHN human tumor cell line is measured as a screen for anti-cancer activity. Cells are grown in 96 well plates and exposed to the test compound for 48 hours. Compounds are tested at a single concentration, which is 10^-5 M for most compounds. The reported endpoint is percent growth (GI% or GIPRCNT), where numbers from 0 - 100% represent growth inhibition, and numbers from -100% - 0 represent cell death. For example, a value of 40 represents 60% growth inhibition. A value of 0 means no net growth occurred over the course of the experiment. A value of -40 indicates 40% of cells at the beginning of the experiment died by the end of the experiment. A value of -100 means all cells are dead at the end of the experiment.
NCI-60 Human Tumor Cell Lines Screen was performed using the standard one-dose NCI protocol, which is described in more detail at https://dtp.cancer.gov/discovery_development/nci-60/default.htm.
Compounds with GIPRCNT values below 10 were considered active. Activity score was based on GIPRCNT using the following formula: […]
Score is 0 for GIPRCNT values of 100 or above, 50 for GIPRCNT values of 0, and 100 for GIPRCNT values of -100.
As to `COc1cc(C2CC(c3cccc(Nc4ccncc4)c3)=Nc3c(N)ncnc3N2)cc(OC)c1OC` (stereo not given), the growth was 95.1%. Turning to `O=C(O)c1cc2ccccc2s1`, the growth was 103%. On to `CC(=O)[C@H]1CC[C@]2(C)[C@@H]1CC[C@@H]1[C@@]3(C)C/C(=C/c4cccnc4)C(=O)C(C)(C)[C@@H]3CC[C@]12C`, for which the growth was 87.3%.

`CCN1CCN(c2nc(NNC(=O)c3ccc(OC)cc3)nc(N3CCN(C(c4ccccc4)c4ccccc4)CC3)n2)CC1`: the growth is 34%. Regarding `Cc1cc(=O)oc2cc(Oc3nc(-c4ccccc4)cn4c(-c5ccccc5)cnc34)ccc12`, the growth is 48.6%. Consider `O=C(/C=C/c1ccc(Cl)cc1)c1ccc(-n2cc(CN3CCN(c4cc5c(cc4F)c(=O)c(C(=O)O)cn5C4CC4)CC3)nn2)cc1`, for which the growth is 89.9%.

With `C=C(C)Cn1c(SCC(=O)c2cccs2)nc2sc3c(c2c1=O)CCCC3`, the growth was 44.3%. Under `Cc1c2cnccc2c(C)c2c1c1cc(C(=O)O)ccc1n2C` stands -15% (active); under `CN1CCN(Cc2ccc(NC(=O)c3cncc(C#Cc4cnc(N)c5ccc(C#N)cc45)c3)cc2C(F)(F)F)CC1`, -92.5% (active); under `CC(=O)OCCOc1cc(Cl)c(Cl)cc1Cl`, 103%. Under `COc1ccc(C2=NN(C=O)C(c3ccc(Oc4nc5c(c(=O)n(C)c(=O)n5C)n4C)c(OC)c3)C2)cc1` (stereo not given) stands 84.8%; under `COCCNC(=O)Cc1cc(-c2ccc(Cl)cc2)n(-c2ccccc2)c1C`, 92.5%. With `N#CC1=C(N)Oc2c(ccc3cccnc23)C1c1ccccc1` (stereo not given) the figure was 45.8%; with `C=C(C[n+]1ccccc1)[C@@H]1CC[C@]2(C(=O)OC)CC[C@]3(C)[C@H](CC[C@@H]4[C@@]5(C)CCC(=O)C(C)(C)[C@@H]5CC[C@]43C)[C@@H]12`, 95.4%. For the compound `CN1C(=O)N(C)C2C1NN=c1s/c(=C\c3ccccc3F)c(=O)n12` (stereo not given), the growth is 36.8%.

On to `CCn1c2ccccc2c2cc(C(O)c3cccc4ncccc34)ccc21` (stereo not given), for which the growth was 27.9%. As for `CCCS(=O)(=O)Nc1cccc(Nc2ncnc3cc(NC(=O)CCl)ccc23)c1Cl`, the growth is -94.4% (active). Regarding `O=C(Nc1ccc(Oc2cccc(F)c2)c(Cl)c1)c1cnccn1`, the growth was 37.7%.

In the case of `O=C(O)CCCN1C(=O)CSC1=S`, the growth was 108%. Take `Cc1cc2nc(C(Cl)Cl)nc(-c3ccccc3)n2n1`: the growth is 11.6%.

For `O=C(/C=C/c1ccco1)Nc1ncc(Cc2ccc(F)cc2)s1`, the growth is 40.2%. For `COc1cccc2cc(N(C)c3nc(C)nc4c3CCC4)ccc12`, the growth is 27.3%. Under `Cc1c(Cl)cccc1NC(=O)c1sc2nc3c(cc2c1N)CCCC3` stands 47.2%. Regarding `CO[C@]12C=C/C(=C(/C(=O)OCc3cccnc3)C(=O)CCCCCCCC[C@]3(OC)C=C/C(=C(/C(=O)OCc4cccnc4)C(=O)CCCCCCCC1)O3)O2`, the growth is -73.6% (active). In the case of `COc1cc(/C=C/c2cc(/C=C/c3ccc(O)c(OC)c3)n(C(=O)Nc3ccc(C)cc3C)n2)ccc1O`, the growth is 5.29% (active). Take `O=C(O)c1nn(-c2ccc(Cl)cc2)nc1N1CCCC1`: the growth is 99.4%.

Turning to `CCOC(=O)CSc1nc2sc3c(c2c(=O)n1-c1ccccc1)CCCCC3`, the growth is 102%. As for `COc1nc2ccccc2cc1/C=[N+](\[O-])c1ccccc1`, the growth is 86.1%. In the case of `Cc1ccc(C(=O)Nc2ccc(CN3CCN(C)CC3)c(C(F)(F)F)c2)cc1C#Cc1cnc(N)c2ccccc12`, the growth is -91.8% (active).

For the compound `COc1ccc(-c2ccc(-c3ccc(C(=N)N)o3)o2)cc1`, the growth is 41.6%. For `CC(=O)O[C@H]1C[C@@]2(C)[C@@H](C[C@@H](O)[C@H]3[C@@]4(C)CC[C@H](N5CCCC5)[C@@H](C)[C@@H]4CC[C@@]32C)/C1=C(\CCC=C(C)C)C(=O)O`, the growth was 102%. As to `CCOC(=O)C1=C(c2ccccc2)N=C2SC=C(c3cccc([N+](=O)[O-])c3)N2C1c1ccc(O)cc1` (stereo not given), the growth is 106%. With `C=C(C)[C@@H]1CC[C@]2(C(=O)NC(C)=O)CC[C@]3(C)[C@H](CC[C@@H]4[C@@]5(C)CCCNC(C)(C)[C@@H]5CC[C@]43C)[C@@H]12` the figure was -30.1% (active). With `CN(Cc1ccccc1)c1nc(Cl)c(C2CC(c3ccc(Cl)cc3)=NN2c2cc(Cl)cc(Cl)c2)s1` (stereo not given), the growth was 102%.

For `Cc1nc2ccccc2c(/C=C/c2ccc(Br)cc2)c1C(=O)/C=C/c1ccccc1`, the growth is 6.36% (active).

Regarding `COc1cccc(C(=O)Nc2cccc(NC(=O)c3ccccn3)c2)c1`, the growth is 100%. Regarding `C=C1C(=O)O[C@H]2[C@H]1CC/C(CNC(=O)/C=C/c1cc(OC)c(OC)c(OC)c1)=C\CC[C@@]1(C)O[C@@H]21`, the growth is -79.6% (active). As for `COc1cccc(CNc2nnc(C)c(C)n2)c1O`, the growth is 110%. Under `Cn1cc(-c2csc(-c3cn(C)c4ccc(F)cc34)n2)c2cnccc21` stands -89.6% (active); under `COC(=O)c1c(C)nc(C)c2c1C(=O)C(Br)=C(NCCCCO)C2=O`, 84.7%.

The values above are taken from PubChem BioAssay (NCI).
